Assay [1] concerns the target human Phosphodiesterase 5 (PDE5), PDE5A (gene 8654) (UniProt O76074). The experiment in a line: NVS_ENZ_hPDE5: NovaScreen (NVS) Enzymatic Assay for human Phosphodiesterase 5 (PDE5) (AID 2283194). The method in brief: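 Recombinant human PDE5 with specific substrate, read 1 h after dosing by fluorescence with electrophoretic mobility-shift separation of substrate and product. Initial single-concentration duplicate screen at 25 uM, actives followed in concentration series; loss of activity versus DMSO.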

Assay [2] concerns the target human Phosphatase and Tensin Homolog (PTEN), PTEN (gene 5728) (UniProt P60484). In words: NVS_ENZ_hPTEN: NovaScreen (NVS) Enzymatic Assay for human Phosphatase and Tensin Homolog (PTEN) (AID 2283203). The method in brief: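 Cell-free recombinant human PTEN with fluorescent substrate; product separated by electrophoretic mobility shift and read by fluorescence 1 h after dosing. Primary screen in duplicate at 25 uM, actives followed in concentration series versus DMSO.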

Assay [3] concerns the target human Protein Phosphatase, Mg2+/Mn2+ Dependent 1A (PPM1A), PPM1A (gene 5494) (UniProt P35813). The experiment in a line: NVS_ENZ_hPPM1A: NovaScreen (NVS) Enzymatic Assay for human Protein Phosphatase, Mg2+/Mn2+ Dependent 1A (PPM1A) (AID 2283198). The gist of the method: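 Cell-free recombinant PPM1A phosphatase assay with fluorescent substrate, read 1 h after dosing by electrophoretic mobility shift. Chemicals screened in duplicate at 25 uM, then in concentration-response up to 50 uM; loss of activity versus DMSO.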

In assay [4] the target is Serine/threonine-protein phosphatase PP1-alpha catalytic subunit (Homo sapiens) (UniProt P62136). The experiment in a line: NVS_ENZ_hPPP1CA: NovaScreen (NVS) Enzymatic Assay for human Protein Phosphatase 1 Aatalytic subunit Alpha (PPP1CA) (AID 2283200). The gist of the method:
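Recombinant enzyme activity read by fluorescence with electrophoretic mobility shift separating substrate from product, 1.33 h after dosing; loss of signal vs DMSO baseline. Primary screen in duplicate at 25 uM; actives retested in concentration-response up to 50 uM.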

Assay [5] addresses PPP2CA (gene 5515) (UniProt P67775). In words: NVS_ENZ_hPPP2CA: NovaScreen (NVS) Enzymatic Assay for human Protein Phosphatase 2 Aatalytic subunit Alpha (PPP2CA) (AID 2283199). The procedure:
NVS_ENZ_hPPP2CA is a biochemical, single-readout assay that uses extracted gene-proteins in a cell-free assay. Measurements were taken 1.33 hours after chemical dosing in a 384-well plate.NVS_ENZ_hPPP2CA is one of one assay component(s) measured or calculated from the NVS_ENZ_hPPP2CA assay. It is designed to make measurements of enzyme activity, a form of enzyme reporter, as detected with fluorescence intensity signals by Fluorescence and electrophoretic mobility shift technology.Data from the assay component NVS_ENZ_hPPP2CA was analyzed into 1 assay endpoint. This assay endpoint, NVS_ENZ_hPPP2CA, was analyzed in the positive analysis fitting direction relative to DMSO as the negative control and baseline of activity. Using a type of enzyme reporter, loss-of-signal activity can be used to understand changes in the enzymatic activity as they relate to the gene PPP2CA. Furthermore, this assay endpoint can be referred to as a primary readout, because this assay has produced multiple assay endpoints where this one serves a enzymatic activity function. To generalize the intended target to other relatable targets, this assay endpoint is annotated to the phosphatase intended target family, where the subfamily is serine/threonine phosphatase.
Binding assays used specific radioligands (tritiated, iodinated) with non-radioactive competitive displacement ligands in agonist or antagonist protocols (as indicated) and various reference compounds and inhibitors to titrate specific binding to receptors and transporters. Most enzyme assays (CYPs, kinases, phosphatases, proteases, HDACs) used recombinant protein and specific substrates (fluorescence mostly, some colorimetric and radioactive) and inhibitors, followed by a biochemical separation of substrate and product. All assays for the biochemical HTS were initially run in duplicate at a single concentration (10 uM for CYP450 assays and 25 uM for all others). Assay-chemical combinations meeting a pre-defined threshold (e.g., 30% inhibition and other criteria defined below) were then run in singleton concentration-response format with maximum concentration of 20 uM for CYPs and 50 uM for all others. Each assay was run with positive and negative controls, and concurrent controls on every plate. The follow-up (secondary) screen tested active chemical-pairs in concentration series, as well as a few additional assays not tested in the primary screen, some selected negative inactives, and several cases re-run in the concentration series for confirmatory purposes.

The target of assay [6] is human Phosphodiesterase 10 (PDE10), PDE10A (gene 10846) (UniProt Q9Y233). The experiment in a line: NVS_ENZ_hPDE10: NovaScreen (NVS) Enzymatic Assay for human Phosphodiesterase 10 (PDE10) (AID 2283195). The method in brief:
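Recombinant human PDE10 with fluorescent substrate, 1 h, product separated by electrophoretic mobility shift. Loss of enzyme activity fitted against DMSO; initial screen 25 uM in duplicate, actives run to 50 uM maximum.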

Assay [7] deals with cAMP-dependent protein kinase catalytic subunit alpha (Homo sapiens) (UniProt P17612). The experiment in a line: NVS_ENZ_hPKA: NovaScreen (NVS) Enzymatic Assay for human Protein Kinase A (PKA) (AID 2283192). The method in brief:
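Recombinant human PKA with specific fluorescent substrate, product separated by electrophoretic mobility shift, read 1 h after dosing. Primary screen at 25 uM in duplicate; actives then run in concentration-response up to 50 uM, activity relative to DMSO.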

Assay [8] deals with human Phosphoinositide 3-kinase alpha (PI3Ka), PIK3CA (gene 5290) (UniProt P42336). The experiment in a line: NVS_ENZ_hPI3Ka: NovaScreen (NVS) Enzymatic Assay for human Phosphoinositide 3-kinase alpha (PI3Ka) (AID 2283196). The method in brief:
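Chemicals were first screened at 25 uM in duplicate, then hits were run as concentration series up to 50 uM. Enzyme activity was measured by fluorescence after mobility-shift separation, with loss of signal relative to DMSO taken as activity.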

The target of assay [9] is human Protein Tyrosine Phosphatase Non-receptor Type 1 (PTPN1), PTPN1 (gene 5770) (UniProt P18031). The experiment in a line: NVS_ENZ_hPTPN1: NovaScreen (NVS) Enzymatic Assay for human Protein Tyrosine Phosphatase Non-receptor Type 1 (PTPN1) (AID 2283201). The method in brief: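 Cell-free fluorogenic-substrate activity assay on recombinant enzyme, read 1.33 h after dosing by fluorescence and electrophoretic mobility shift; loss of signal vs DMSO baseline. Primary screen in duplicate at 25 uM, hits then run in concentration-response up to 50 uM.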
human Protein Tyrosine Phosphatase Non-receptor Type 1 (PTPN1), PTPN1 (gene 5770), sequence (P18031 whole entry, looked up): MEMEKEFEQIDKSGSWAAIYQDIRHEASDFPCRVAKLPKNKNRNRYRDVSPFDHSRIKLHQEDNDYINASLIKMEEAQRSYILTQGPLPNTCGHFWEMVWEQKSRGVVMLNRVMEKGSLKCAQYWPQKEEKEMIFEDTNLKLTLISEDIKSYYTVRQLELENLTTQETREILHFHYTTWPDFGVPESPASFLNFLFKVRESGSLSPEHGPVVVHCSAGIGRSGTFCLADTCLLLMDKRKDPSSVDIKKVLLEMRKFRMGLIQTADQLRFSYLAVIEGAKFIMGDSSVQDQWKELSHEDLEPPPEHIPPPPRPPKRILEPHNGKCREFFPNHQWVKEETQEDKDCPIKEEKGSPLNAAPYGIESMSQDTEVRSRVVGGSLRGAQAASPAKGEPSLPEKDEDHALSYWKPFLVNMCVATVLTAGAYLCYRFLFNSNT

Assay [10] deals with Tyrosine-protein phosphatase non-receptor type 11 (Homo sapiens) (UniProt Q06124). The experiment in a line: NVS_ENZ_hPTPN11: NovaScreen (NVS) Enzymatic Assay for human Protein Tyrosine Phosphatase Non-receptor Type 11 (PTPN11) (AID 2283202). The method in brief: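 Recombinant human PTPN11 activity on a fluorescent substrate, with substrate/product separated by electrophoretic mobility shift; read 0.5 h after dosing, loss of signal vs DMSO. Duplicate 25 uM screen, then concentration-response up to 50 uM.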
Tyrosine-protein phosphatase non-receptor type 11 (Homo sapiens), sequence (Q06124 whole entry, looked up): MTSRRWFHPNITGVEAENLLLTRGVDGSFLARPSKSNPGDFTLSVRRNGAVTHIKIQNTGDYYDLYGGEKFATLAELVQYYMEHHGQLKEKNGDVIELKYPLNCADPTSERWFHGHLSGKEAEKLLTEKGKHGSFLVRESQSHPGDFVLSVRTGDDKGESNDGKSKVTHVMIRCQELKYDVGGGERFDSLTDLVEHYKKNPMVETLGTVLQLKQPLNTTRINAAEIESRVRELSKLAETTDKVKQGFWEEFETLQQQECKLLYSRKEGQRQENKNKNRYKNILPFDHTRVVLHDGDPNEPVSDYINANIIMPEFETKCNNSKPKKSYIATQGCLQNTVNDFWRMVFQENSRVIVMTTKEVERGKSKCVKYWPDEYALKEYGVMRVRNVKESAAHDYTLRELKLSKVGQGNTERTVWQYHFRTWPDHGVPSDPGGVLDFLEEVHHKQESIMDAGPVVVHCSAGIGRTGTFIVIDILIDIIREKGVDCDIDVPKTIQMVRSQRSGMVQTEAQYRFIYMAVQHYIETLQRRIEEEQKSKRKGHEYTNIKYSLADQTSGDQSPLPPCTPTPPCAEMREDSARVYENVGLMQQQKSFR

Records with an inconclusive call do not appear. Activity calls are given as the source filed them. The calls were made as follows: active = hit-call score of the fitted dose curve at least 0.9, where 1 is the maximum; inconclusive = response in the unintended direction; inactive = score below 0.9.

human Protein Phosphatase, Mg2+/Mn2+ Dependent 1A (PPM1A), PPM1A (gene 5494), sequence (P35813 whole entry, looked up): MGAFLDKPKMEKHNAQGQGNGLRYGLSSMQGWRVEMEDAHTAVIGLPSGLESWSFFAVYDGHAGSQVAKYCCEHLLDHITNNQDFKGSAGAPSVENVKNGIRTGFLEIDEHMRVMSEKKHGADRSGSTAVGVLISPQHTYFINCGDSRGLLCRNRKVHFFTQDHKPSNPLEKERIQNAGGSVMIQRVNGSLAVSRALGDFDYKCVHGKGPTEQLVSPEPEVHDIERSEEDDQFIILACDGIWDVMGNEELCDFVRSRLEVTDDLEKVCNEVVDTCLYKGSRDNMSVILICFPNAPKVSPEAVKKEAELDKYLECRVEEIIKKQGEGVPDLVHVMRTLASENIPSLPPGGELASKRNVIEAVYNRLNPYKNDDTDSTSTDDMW
PPP2CA (gene 5515), sequence (P67775 whole entry, looked up): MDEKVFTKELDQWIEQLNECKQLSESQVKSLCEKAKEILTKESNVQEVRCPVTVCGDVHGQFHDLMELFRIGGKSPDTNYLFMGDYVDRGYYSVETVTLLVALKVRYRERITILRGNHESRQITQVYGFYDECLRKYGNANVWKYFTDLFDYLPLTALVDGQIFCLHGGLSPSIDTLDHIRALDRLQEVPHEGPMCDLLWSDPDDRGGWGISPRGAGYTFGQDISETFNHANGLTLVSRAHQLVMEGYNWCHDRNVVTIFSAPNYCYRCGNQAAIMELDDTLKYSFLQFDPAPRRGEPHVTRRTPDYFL
Serine/threonine-protein phosphatase PP1-alpha catalytic subunit (Homo sapiens), sequence (P62136 whole entry, looked up): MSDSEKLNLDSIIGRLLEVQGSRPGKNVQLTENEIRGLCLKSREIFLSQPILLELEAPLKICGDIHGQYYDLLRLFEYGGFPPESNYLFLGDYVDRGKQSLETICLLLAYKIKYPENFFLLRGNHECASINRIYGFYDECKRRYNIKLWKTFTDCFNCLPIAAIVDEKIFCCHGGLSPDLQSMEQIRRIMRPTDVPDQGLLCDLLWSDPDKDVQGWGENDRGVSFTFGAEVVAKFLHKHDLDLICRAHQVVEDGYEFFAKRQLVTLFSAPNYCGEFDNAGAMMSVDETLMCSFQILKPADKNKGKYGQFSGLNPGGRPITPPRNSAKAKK
human Phosphatase and Tensin Homolog (PTEN), PTEN (gene 5728), sequence (P60484 whole entry, looked up): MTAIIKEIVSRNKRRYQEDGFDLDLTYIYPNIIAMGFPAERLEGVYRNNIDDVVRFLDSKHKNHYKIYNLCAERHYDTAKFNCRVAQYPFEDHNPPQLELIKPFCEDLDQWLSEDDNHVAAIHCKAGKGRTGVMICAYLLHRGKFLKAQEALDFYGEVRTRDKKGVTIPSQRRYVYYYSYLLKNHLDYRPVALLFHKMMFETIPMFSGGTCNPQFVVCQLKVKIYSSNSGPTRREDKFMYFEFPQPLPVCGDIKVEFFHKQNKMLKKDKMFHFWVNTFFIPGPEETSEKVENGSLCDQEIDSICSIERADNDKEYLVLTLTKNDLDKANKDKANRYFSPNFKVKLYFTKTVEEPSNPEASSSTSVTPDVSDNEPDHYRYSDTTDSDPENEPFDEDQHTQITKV
human Phosphodiesterase 10 (PDE10), PDE10A (gene 10846), sequence (Q9Y233 whole entry, looked up): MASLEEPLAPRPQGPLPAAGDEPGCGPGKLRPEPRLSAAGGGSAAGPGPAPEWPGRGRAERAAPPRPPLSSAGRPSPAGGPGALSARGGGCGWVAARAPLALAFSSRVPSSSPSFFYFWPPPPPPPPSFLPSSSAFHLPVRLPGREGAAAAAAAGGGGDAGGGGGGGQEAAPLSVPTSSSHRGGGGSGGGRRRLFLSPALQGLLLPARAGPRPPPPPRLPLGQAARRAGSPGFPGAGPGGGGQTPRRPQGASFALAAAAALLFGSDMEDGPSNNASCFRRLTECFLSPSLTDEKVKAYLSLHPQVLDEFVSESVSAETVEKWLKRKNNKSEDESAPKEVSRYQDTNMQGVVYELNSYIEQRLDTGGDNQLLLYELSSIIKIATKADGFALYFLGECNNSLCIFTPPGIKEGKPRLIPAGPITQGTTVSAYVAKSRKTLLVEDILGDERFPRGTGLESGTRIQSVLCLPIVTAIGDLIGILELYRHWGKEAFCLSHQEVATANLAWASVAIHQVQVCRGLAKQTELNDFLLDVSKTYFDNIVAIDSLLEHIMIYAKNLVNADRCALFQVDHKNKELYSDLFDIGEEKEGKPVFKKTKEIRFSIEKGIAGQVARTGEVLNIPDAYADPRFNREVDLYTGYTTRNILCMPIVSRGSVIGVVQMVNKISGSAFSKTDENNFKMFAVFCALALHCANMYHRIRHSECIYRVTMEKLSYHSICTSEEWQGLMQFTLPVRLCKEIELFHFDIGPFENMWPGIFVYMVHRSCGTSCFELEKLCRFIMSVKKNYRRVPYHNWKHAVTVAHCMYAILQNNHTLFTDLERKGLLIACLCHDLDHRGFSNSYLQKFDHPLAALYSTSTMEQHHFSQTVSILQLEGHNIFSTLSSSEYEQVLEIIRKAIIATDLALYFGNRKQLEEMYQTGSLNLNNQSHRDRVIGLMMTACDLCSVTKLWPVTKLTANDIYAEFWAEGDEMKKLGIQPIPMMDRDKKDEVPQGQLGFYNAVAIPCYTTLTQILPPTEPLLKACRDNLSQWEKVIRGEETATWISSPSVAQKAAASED
human Phosphoinositide 3-kinase alpha (PI3Ka), PIK3CA (gene 5290), sequence (P42336 whole entry, looked up): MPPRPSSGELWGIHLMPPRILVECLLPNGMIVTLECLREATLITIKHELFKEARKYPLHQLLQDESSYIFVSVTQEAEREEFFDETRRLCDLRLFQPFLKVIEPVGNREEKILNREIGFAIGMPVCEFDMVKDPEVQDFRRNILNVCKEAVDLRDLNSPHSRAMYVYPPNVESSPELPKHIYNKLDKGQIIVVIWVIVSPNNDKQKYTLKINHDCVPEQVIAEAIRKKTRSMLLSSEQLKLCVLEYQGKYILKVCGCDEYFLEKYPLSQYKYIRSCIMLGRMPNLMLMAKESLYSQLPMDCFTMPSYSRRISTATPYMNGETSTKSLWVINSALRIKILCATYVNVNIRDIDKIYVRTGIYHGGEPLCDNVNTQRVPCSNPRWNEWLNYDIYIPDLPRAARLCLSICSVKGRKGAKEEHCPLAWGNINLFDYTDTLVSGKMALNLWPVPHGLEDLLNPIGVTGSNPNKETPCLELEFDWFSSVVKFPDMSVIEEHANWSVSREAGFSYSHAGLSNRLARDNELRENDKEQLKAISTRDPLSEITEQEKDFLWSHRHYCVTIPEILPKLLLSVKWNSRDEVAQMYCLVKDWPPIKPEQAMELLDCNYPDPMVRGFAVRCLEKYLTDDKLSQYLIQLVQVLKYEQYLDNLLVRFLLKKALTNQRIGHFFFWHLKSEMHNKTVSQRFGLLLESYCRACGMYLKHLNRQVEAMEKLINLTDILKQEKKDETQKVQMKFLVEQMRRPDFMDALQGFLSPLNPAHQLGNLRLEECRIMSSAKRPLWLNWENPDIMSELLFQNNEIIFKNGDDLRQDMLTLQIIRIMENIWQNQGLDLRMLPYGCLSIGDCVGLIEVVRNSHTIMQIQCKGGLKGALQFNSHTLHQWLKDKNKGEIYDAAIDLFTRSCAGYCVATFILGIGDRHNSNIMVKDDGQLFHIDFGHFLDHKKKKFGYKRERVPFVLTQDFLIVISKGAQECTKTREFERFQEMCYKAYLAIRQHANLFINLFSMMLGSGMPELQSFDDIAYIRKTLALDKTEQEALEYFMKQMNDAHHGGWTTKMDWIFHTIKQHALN

For `CCCSC(=O)N(CCC)CCC`, the call in assay [1] was inactive.
Turning to `Cn1cc(-c2ccccc2)c(=O)c(-c2cccc(C(F)(F)F)c2)c1`, the compound was classed as inactive in assay [2].
Consider `Cc1ccc(N=C=O)cc1N=C=O`, for which the call in assay [3] and in [4] was inactive.
Regarding `CCC12COCN1COC2`, the compound was classed as inactive in [3] and in assay [5].
For `CN(C)c1ccc(C(=O)c2ccc(N(C)C)cc2)cc1`, the AC50 in [1] is 29.1 µM (active).
Take `O=C(Oc1ccc(Br)cc1)N1CCN2CCC1CC2`: the outcome in assay [6] was inactive.
As for `CCCCOC(=O)c1ccccc1C(=O)OCc1ccccc1`, the result in assay [3] was inactive.
Take `CCNS(=O)(=O)C(F)(F)C(F)(F)C(F)(F)C(F)(F)C(F)(F)C(F)(F)C(F)(F)C(F)(F)F`: the compound was called inactive in [7], in assay [1], in [6], in [8], in assay [5] and in assay [9]. For the same compound, the result in assay [10] and in [2] was inactive.
`Nc1ccc([N+](=O)[O-])cc1`: the compound was classed as inactive in [5] and in assay [4].
For `CCCCC(CC)COC(=O)c1ccc(C(=O)OCC(CC)CCCC)c(C(=O)OCC(CC)CCCC)c1` (centres undefined), the compound was classed as inactive in assay [1].
Consider `CCN(CC)N=O`, for which the result in assay [7], in assay [1], in assay [5], in assay [9] and in assay [10] was inactive.
In the case of `CCOc1cccc(C2(N3CCN(c4ccccc4)CC3)CCC(C)CC2)c1` (centres undefined), the outcome in assay [7] and in assay [3] was inactive.
For the compound `c1ccc(C2CO2)cc1` (centres undefined), the compound was classed as inactive in assay [1].
Turning to `Oc1ccc2ccc3cccc4ccc1c2c34`, the AC50 in assay [7] is 6.65 µM (active).
In the case of `Clc1ccc(Cl)c(Cl)c1`, the call in assay [5] was inactive.
For the compound `Nc1ccc(Cl)cc1N`, the AC50 in [1] was 12.6 µM (active).
The same measure, in the same setting: to `C[C@]12C=CC3=C4CCC(=O)C=C4CC[C@H]3[C@@H]1CC[C@@H]2O` belongs 25 µM (active).
For `CC(C)(OOC(C)(C)c1ccccc1)c1ccccc1`, the result in assay [5] was inactive.
For the compound `N#CC(Br)(Br)C(N)=O`, the call in [4] was inactive.

These data come from PubChem BioAssay (EPA / NIEHS).
